Out of some 310,000 compounds screened, about 2,200 (0.71%) showed an effect of 50% or more. Effects have a minus sign here. The list comes from a sample in which strong results are over-represented; it also holds similar structures and randomly drawn compounds.
Each molecule was assayed against human ether-à-go-go-related gene (hERG) potassium channel (human, UniProt Q12809) (assay: primary screen, population patch clamp on CHO cells stably expressing hERG; higher = less effect of the substance).
Sequence of human ether-à-go-go-related gene (hERG) potassium channel (Q12809 whole entry, looked up): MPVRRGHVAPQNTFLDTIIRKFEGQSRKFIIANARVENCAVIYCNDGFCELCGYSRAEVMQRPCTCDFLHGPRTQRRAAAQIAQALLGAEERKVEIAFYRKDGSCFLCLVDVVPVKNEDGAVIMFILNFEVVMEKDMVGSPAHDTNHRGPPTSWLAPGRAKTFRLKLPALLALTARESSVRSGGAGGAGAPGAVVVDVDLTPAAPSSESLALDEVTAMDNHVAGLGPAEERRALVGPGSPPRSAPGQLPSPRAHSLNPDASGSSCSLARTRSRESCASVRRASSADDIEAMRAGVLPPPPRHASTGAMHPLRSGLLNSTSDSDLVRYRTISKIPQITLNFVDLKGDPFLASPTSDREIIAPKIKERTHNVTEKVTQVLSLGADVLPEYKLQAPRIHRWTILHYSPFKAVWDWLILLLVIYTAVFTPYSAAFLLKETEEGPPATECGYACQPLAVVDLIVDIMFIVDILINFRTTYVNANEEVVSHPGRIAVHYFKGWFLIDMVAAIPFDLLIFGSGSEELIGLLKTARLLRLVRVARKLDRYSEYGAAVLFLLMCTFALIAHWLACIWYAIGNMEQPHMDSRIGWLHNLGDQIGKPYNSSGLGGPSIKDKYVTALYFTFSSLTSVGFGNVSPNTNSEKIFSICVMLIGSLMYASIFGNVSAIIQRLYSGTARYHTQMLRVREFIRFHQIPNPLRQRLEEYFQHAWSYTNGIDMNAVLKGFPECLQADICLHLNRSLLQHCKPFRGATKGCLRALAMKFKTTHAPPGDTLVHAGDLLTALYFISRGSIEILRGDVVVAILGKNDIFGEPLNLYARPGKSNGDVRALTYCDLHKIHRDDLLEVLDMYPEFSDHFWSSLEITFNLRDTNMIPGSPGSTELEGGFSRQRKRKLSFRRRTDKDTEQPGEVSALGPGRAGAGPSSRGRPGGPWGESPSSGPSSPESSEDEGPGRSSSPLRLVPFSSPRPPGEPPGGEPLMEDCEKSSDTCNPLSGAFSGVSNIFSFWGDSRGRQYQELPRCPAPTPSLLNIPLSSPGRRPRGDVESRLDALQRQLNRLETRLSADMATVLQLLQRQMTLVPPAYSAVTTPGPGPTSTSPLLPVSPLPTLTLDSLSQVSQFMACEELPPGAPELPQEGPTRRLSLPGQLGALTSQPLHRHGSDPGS

Going from `CCN(CC(=O)NCc1ccc(Cl)cc1)C(=O)/C=C/c1ccccc1` to `CCN(CC(=O)NCc1ccc(Cl)cc1)C(=O)/C=C/c1ccc(C#N)cc1`, the “hERG current change (%, negative = inhibition) at 1uM” value falls from -1.79% to -52.1%.

Compared with `CCN(CC(=O)NCc1ccc(Cl)cc1)C(=O)c1ccc2cc(OC)ccc2c1`, `CCN(CC(=O)NCc1ccc(Cl)cc1)C(=O)Cc1ccc(OC)cc1` is lower in “hERG current change (%, negative = inhibition) at 1uM” value: 7.72% for the first, -66.9% for the second.

Going from `CCN(CC(=O)NCc1ccc(F)cc1)C(=O)CN1CCN(c2ccc(OC)cc2)CC1.O=C(O)C(=O)O` to `CCN(CC(=O)NCc1ccc(F)cc1)C(=O)CN1CCN(c2ccccc2OC)CC1`, the “hERG current change (%, negative = inhibition) at 1uM” value falls from -21.1% to -44.4%.

Compared with `CCN(CC(=O)NCc1ccc(Cl)cc1)C(=O)CCC(=O)c1ccc(C)cc1`, `CCN(CC(=O)NCc1ccc(Cl)cc1)C(=O)CCC(=O)c1ccc(F)cc1` is lower in “hERG current change (%, negative = inhibition) at 1uM” value: -8.96% for the first, -52.2% for the second.

Going from `CCN(CC(=O)NCc1ccc(F)cc1)C(=O)CN1CCN(c2cc(Cl)ccc2C)CC1` to `CCN(CC(=O)NCc1ccc(F)cc1)C(=O)c1ccc(Cl)cc1`, the “hERG current change (%, negative = inhibition) at 1uM” value rises from -68.2% to -2.66%.

First: CCN(CC(=O)NCc1ccc(F)cc1)C(=O)Cc1ccc(OC)cc1
Second: CCN(CC(=O)NCc1ccc(Cl)cc1)C(=O)NCc1ccc(Cl)cc1
The “hERG current change (%, negative = inhibition) at 1uM” value of the first is higher: -37.8% for the first, -54.1% for the second.

Compared with `CCN(CC(=O)NCc1ccc(Cl)cc1)C(=O)/C=C/c1cc(OC)c(OC)c(OC)c1`, `CCN(CC(=O)NCc1ccc(Cl)cc1)C(=O)CCc1ccccc1` is lower in “hERG current change (%, negative = inhibition) at 1uM” value: 11.2% for the first, -19.8% for the second.

Compared with `O=[N+]([O-])c1ccc(CN2CCC(Cc3ccccc3)CC2)cc1`, `C/C(=N/NC(=O)CN1CCN(Cc2ccccc2)CC1)c1ccc([N+](=O)[O-])cc1` is lower in “hERG current change (%, negative = inhibition) at 1uM” value: -9.62% for the first, -72.9% for the second.

First: O=C(NCC1(O)CCCCC1)C1CCC(=O)N(Cc2ccccc2F)C1 (stereo not shown)
Second: C/C(=N/NC(=O)CN1CCN(Cc2ccccc2Cl)CC1)c1ccncc1
The “hERG current change (%, negative = inhibition) at 1uM” value of the first is higher: 15.8% for the first, -18.3% for the second.

Compared with `CCOC(=O)COc1ccc(S(=O)(=O)NCc2ccncc2)cc1`, `Cc1ccc(S(=O)(=O)N2CCN(CC(=O)N/N=C\c3ccncc3)CC2)cc1` is lower in “hERG current change (%, negative = inhibition) at 1uM” value: 8.78% for the first, -26.2% for the second.

First: CCn1cc(CCCC(=O)NCc2ccc(OC)cc2)c2ccccc21
Second: COc1ccc(NC2CCCN(C(=O)c3cccs3)C2)cc1 (stereo not shown)
The “hERG current change (%, negative = inhibition) at 1uM” value of the first is higher: 15.1% for the first, 12.5% for the second.

First: CCOc1cc(/C=C2\C(=O)ON=C2c2ccccc2)ccc1OC
Second: CCS(=O)(=O)NC(C)c1nnc2n1-c1ccc(Br)cc1C(c1ccccc1Cl)=NC2 (stereo not shown)
The “hERG current change (%, negative = inhibition) at 1uM” value of the first is higher: 17.4% for the first, -4.22% for the second.

Going from `O=C(CCN1C(=O)c2ccccc2C1=O)NC(=S)Nc1ccccc1Cl` to `CCC(CCC(=O)Nc1ccn(-c2ccccc2)n1)C(=O)O` (stereo not shown), the “hERG current change (%, negative = inhibition) at 1uM” value rises from 5.29% to 7.09%.

Compared with `Cc1nc(NC(=O)c2ccccc2[N+](=O)[O-])sc1C(=O)N(C)C`, `O=C(O)c1ccc(S(=O)(=O)N(CCc2ccccc2)Cc2ccc(Cl)cc2)cc1` is lower in “hERG current change (%, negative = inhibition) at 1uM” value: 16.4% for the first, 11.5% for the second.

First: Brc1ccc(-c2cnco2)cc1
Second: O=C(CN1CCN(S(=O)(=O)c2ccc(Br)cc2)CC1)N/N=C/c1cccnc1
The “hERG current change (%, negative = inhibition) at 1uM” value of the first is higher: 9.53% for the first, -1.72% for the second.

Compared with `COc1ccc(S(=O)(=O)NC2CCCCC2)cc1C(=O)N1CCCCC1`, `C/C(=N\NC(=O)CN1CCN(S(=O)(=O)c2ccc(C)cc2)CC1)c1ccncc1` is lower in “hERG current change (%, negative = inhibition) at 1uM” value: 0.2% for the first, -77.6% for the second.

Going from `O=C(c1ccc2c(c1)N(Cc1ccccc1)C(=O)CS2)N1CCOCC1` to `C/C(=N\NC(=O)CN1CCN(Cc2ccccc2)CC1)c1ccncc1`, the “hERG current change (%, negative = inhibition) at 1uM” value falls from 1.45% to -3.1%.

Going from `CNCCOc1nc(N2CCOCC2)nc(C)c1[N+](=O)[O-]` to `C/C(=N\NC(=O)c1ccc(CN2CCOCC2)cc1)c1ccc([N+](=O)[O-])cc1`, the “hERG current change (%, negative = inhibition) at 1uM” value falls from 10.1% to 10%.

First: O=C(CN1CCN(S(=O)(=O)c2ccc(Br)cc2)CC1)N/N=C/c1ccncc1
Second: C/C(=N/NC(=O)CN1CCN(S(=O)(=O)c2ccc(Br)cc2)CC1)c1ccncc1
The “hERG current change (%, negative = inhibition) at 1uM” value of the first is lower: -51.8% for the first, -44.3% for the second.

Compared with `C/C(=N\NC(=O)CN1CCN(S(=O)(=O)c2ccc(C)cc2)CC1)c1ccc(O)cc1`, `C/C(=N\NC(=O)CN1CCN(Cc2ccc(C)cc2)CC1)c1ccncc1` is lower in “hERG current change (%, negative = inhibition) at 1uM” value: 9.16% for the first, -77.9% for the second.

Going from `C/C(=N\NC(=O)CN1CCN(Cc2ccccc2)CC1)c1cccs1` to `Cc1cc(C)cc(Nc2nc3c(S(=O)(=O)c4ccccc4)nnn3c3ccccc23)c1`, the “hERG current change (%, negative = inhibition) at 1uM” value rises from -2.13% to 11.3%.

With `CCOC(=O)CSC1=NC(=O)/C(=C/c2ccc(Br)cc2)S1` the “hERG current change (%, negative = inhibition) at 1uM” value was 9.71%.

— paper PMC4336329 (PLoS ONE, 2015)
